This is a sample that favours compounds with a hit; in the whole collection about 2.8% have one here.
PAFAH1B2 inh: PAFAH1B2 enzyme inhibitors, primary screen, biochemical, fluorescence polarization, human | hit rate 1.2% among 340,000 | inhibition, % at 3.39 µM | recombinant PAFAH1B2, FP-rhodamine activity probe;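 active = inhibition above the mean of all tested compounds plus 3 SD, cut at about 24% in these data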;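 note: 0% = enzyme with DMSO and 100% = wells lacking PAFAH1B2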
PAFAH2 FP inh: PAFAH2 enzyme inhibitors, primary screen, biochemical, fluorescence polarization, human. Platelet-activating factor acetylhydrolase 2, cytoplasmic (Homo sapiens), Q99487. recombinant PAFAH2, FP-rhodamine activity probe. inhibition, % at 3.39 µM. hit rate 0.99% among 340,000. AID 492956, 2010;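 active = inhibition above the mean over all tested compounds plus 3 SD, cut at about 30% in these data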;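 note: inhibitors block probe labeling of enzyme so polarization drops; 0% = enzyme with DMSO and 100% = wells lacking PAFAH2 protein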
Fam108B counter: mouse Fam108B serine hydrolase inhibitors, primary screen, counter-screen for RBBP9 inhibitor project, biochemical, fluorescence polarization; recombinant Fam108B, FP-Rh probe fluorescence polarization; inhibition, % at 9.51 µM; hit rate 0.33% among 300,000; AID 1947, 2009;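 active = inhibition above the screen mean inhibition plus 3 SD, computed separately per campaign, cut at about 18% in these data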;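 note: inhibitors lower polarization as less probe binds the enzyme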
PAFAH1B3 inh: PAFAH1B3 enzyme inhibitors, primary screen, biochemical, fluorescence polarization, human; recombinant PAFAH1B3, FP-rhodamine probe; inhibition, % at 3.39 µM; hit rate 0.28% among 340,000; AID 492972, 2010; Platelet-activating factor acetylhydrolase IB subunit alpha1 (Homo sapiens), Q15102;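 active = inhibition above the screen-wide average of all tested compounds plus 3 SD, cut at about 25% in these data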;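 note: 0% = enzyme with DMSO only and 100% = wells lacking PAFAH1B3 protein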
Target sequence (Q15102 whole entry, looked up): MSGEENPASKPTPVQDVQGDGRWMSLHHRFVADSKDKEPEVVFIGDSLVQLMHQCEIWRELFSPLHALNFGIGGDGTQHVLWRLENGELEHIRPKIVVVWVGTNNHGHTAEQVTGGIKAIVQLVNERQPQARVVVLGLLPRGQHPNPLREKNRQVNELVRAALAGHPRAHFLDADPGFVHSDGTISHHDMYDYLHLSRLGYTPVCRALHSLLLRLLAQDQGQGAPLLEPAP
PME-1 primary: PME-1 inhibitors via competitive probe labeling, primary screen, biochemical, fluorescence polarization, FP-Rh probe, HTS; hit rate 0.53% among 320,000; recombinant PME-1; inhibition, % at 5.9 µM; Protein phosphatase methylesterase 1 (Homo sapiens), Q9Y570;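 active = inhibition above the campaign mean of all compounds plus 3 SD, cut at about 26% in these data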;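 note: competitive labeling of PME-1 active site by serine hydrolase directed probe; 0% = PME-1 with DMSO and 100% = wells lacking PME-1 enzyme; inhibitors block probe labeling so polarization falls and inhibition rises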
Target sequence (Q9Y570 whole entry, looked up): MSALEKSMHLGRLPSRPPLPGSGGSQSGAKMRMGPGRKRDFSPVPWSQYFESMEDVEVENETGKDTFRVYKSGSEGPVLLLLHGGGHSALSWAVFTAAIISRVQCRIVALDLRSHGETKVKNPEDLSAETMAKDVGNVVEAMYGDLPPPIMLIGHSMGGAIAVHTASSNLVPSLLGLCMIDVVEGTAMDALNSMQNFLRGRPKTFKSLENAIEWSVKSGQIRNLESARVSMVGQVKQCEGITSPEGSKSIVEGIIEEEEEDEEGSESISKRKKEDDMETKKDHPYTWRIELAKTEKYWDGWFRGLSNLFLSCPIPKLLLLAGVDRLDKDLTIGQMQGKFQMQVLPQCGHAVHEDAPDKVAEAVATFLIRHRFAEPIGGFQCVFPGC
pPAFAH FP inh: pPAFAH enzyme inhibitors, primary screen, biochemical, fluorescence polarization, human | recombinant pPAFAH, FP-rhodamine probe fluorescence polarization | inhibition, % at 3.39 µM | AID 463082, 2010 | Platelet-activating factor acetylhydrolase (Homo sapiens), Q13093 | hit rate 1.5% among 330,000;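 active = inhibition above the mean inhibition across the screen plus 3 SD, cut at about 25% in these data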;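 note: inhibitors block binding of the rhodamine activity-based probe so polarization drops; 0% = enzyme with DMSO and 100% = wells lacking pPAFAH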
Numbers without * were called inactive; nt = not tested or not shown.

SMILES	PAFAH1B2 inh	PAFAH2 FP inh	Fam108B counter	PAFAH1B3 inh	PME-1 primary	pPAFAH FP inh
CCC1Oc2ccc(C)cc2N(CC(=O)N2CCCC2)C1=O (stereo not drawn)	-1	5	8	1	-4	-9
Cc1ccc(/C=C2\S/C(=N/S(=O)(=O)c3cccs3)NC2=O)cc1	5	-2	-8	3	-7	-8
O=C(O)C1Nc2c(C(=O)N3CCOCC3)cccc2C2C=CCC12 (stereo not drawn)	7	23	4	1	-16	20
COc1ccc(N2CCN(C(=O)COc3ccc(S(=O)(=O)N4CCOCC4)cc3C)CC2)cc1	8	5	2	8	-1	4
Cc1ccc(S(=O)(=O)N2CCOCC2)cc1C(=O)OCC(=O)c1ccc[nH]1	3	11	nt	6	6	11
COc1ccc(N=C2NC(=O)/C(=C/c3ccc(O)c(OC)c3)S2)cc1	4	20	7	8	7	17
O=C(NCCc1ccc(Cl)cc1Cl)c1ccc2nc[nH]c2c1	29*	-1	-1	10	5	-2
O=C(O)CCN1CC2([N+](=O)[O-])C=CC(=O)C([N+](=O)[O-])(C1)C2CC(=O)c1ccccc1 (stereo not drawn)	5	0	10	5	0	22
Cc1ccc(S(=O)(=O)N2[C@@H](c3ccc(Cl)cc3)C(C(=O)O)=CC[C@H]2c2ccc(Cl)c(Cl)c2)cc1	90*	7	-14	-2	-11	10
Nc1nc(C2CCCCC2)cs1	58*	-1	-1	7	2	-1
CCc1ccc(/C=C2/SC(=S)N(CCCC(=O)Nc3ccccc3C(=O)O)C2=O)cc1	61*	44*	-1	6	-2	-2
Nc1nc2ccccc2n1/N=C/c1ccc2c(c1)OCO2	nt	nt	4	nt	12	6
COc1ccc2[nH]c3c(c2c1)CCN1C(=O)C(CC(=O)NC(C)(C)C)C[C@H](C(=O)N2CCCCC2)[C@@]31C (stereo partly drawn)	3	-1	nt	4	nt	7
CCCOc1ccc([C@@H]2C3CN(C(=O)OCC)CC=C3C(C#N)=C(N)C2(C#N)C#N)cc1OC (stereo partly drawn)	-2	-5	5	2	48*	5
O=C(O)CCCC(=O)N1CCN(c2nc(-c3ccccc3Cl)c3cc(Br)ccc3n2)CC1	1	0	2	-2	1	28*
CCN1CCN(C(=O)c2ccc(CSc3ccc(C)cc3)cc2)CC1	40*	12	-3	6	-5	4
Cc1ccccc1S(=O)(=O)Cc1ccc(C(=O)NCc2ccco2)o1	6	1	-1	2	1	9
O=c1[nH]c(C2CCCN(S(=O)(=O)Cc3ccccc3)C2)nc2c1nnn2Cc1cccc(Cl)c1 (stereo not drawn)	1	4	-6	-2	-6	28*
Cc1c(Cc2ccccc2)sc(/N=C/c2c(O)ccc3ccccc23)c1C(N)=O	-21	-37	13	-10	10	32*
N=C1/C(=C\c2ccc(-c3cc(Cl)cc(Cl)c3)o2)C(=O)N=C2SC=C(c3ccccc3)N12	-5	-12	5	-6	23	12
N#CC1=C(N)S[C@H](C(=O)C23CC4CC(CC(C4)C2)C3)[C@H]1c1ccncc1	28*	7	1	3	6	-1
COc1ccc(NC(=O)Nc2cc(C(=O)O)ccc2N2CC3CC(C2)c2cccc(=O)n2C3)c(OC)c1 (stereo not drawn)	4	-2	4	4	-3	17
Nc1ccc2c(S(=O)(=O)O)cccc2c1S(=O)(=O)O	4	-2	nt	9	nt	nt
Cc1ccc(-c2cc(C(F)F)nc(NCc3cccs3)n2)cc1	-5	-2	-5	4	-8	1
COc1cc2cc(CN(Cc3nnnn3Cc3ccco3)C3CCCCC3)c(=O)[nH]c2cc1OC	4	6	2	7	0	26*
SMILES	PAFAH1B2 inh	PAFAH2 FP inh	Fam108B counter	PAFAH1B3 inh	PME-1 primary	pPAFAH FP inh
O=C1C=CC(=C(c2ccc(O)cc2)c2ccc(O)cc2)C=C1	24*	-1	nt	10	5	5
CCOC(=O)Cn1c(=O)oc2cc(S(=O)(=O)Nc3c(C)cc(C)cc3C)ccc21	-1	5	-1	6	-3	25*
CC1CCc2c(sc3nc(CN4CCOCC4)nc(NS(=O)(=O)c4cccc([N+](=O)[O-])c4)c23)C1 (stereo not drawn)	0	6	2	6	-3	25*
O=C(/C=C/c1ccco1)OCc1nnc(-c2ccc(Cl)cc2)o1	1	67*	3	8	-1	28*
COc1cccc(N2CCN(C(=O)c3cc(C)oc3C)CC2)c1	-2	-4	nt	-1	-4	-5
CC1CCC2(CC1)NC(=O)N(CC(=O)Nc1sc3c(c1C(N)=O)CCC3)C2=O (stereo not drawn)	10	19	0	11	-4	25*
O=C(c1ccc(S(=O)(=O)N2CCOCC2)cc1)N1CCc2ccccc21	3	5	6	5	-4	1
Cc1ccc(S(=O)(=O)N[C@@H](Cc2ccccc2)C(=O)N2CCC[C@@H]2C(=O)O)cc1	9	1	-1	5	-7	4
Cc1cc[n+](-c2[nH]c(=O)sc2/C=N/N=C(\[O-])CCn2c3ccccc3c3ccccc32)cc1	nt	nt	2	nt	0	32*
O=C([C@H](Cc1ccccc1)NS(=O)(=O)c1ccc(Cl)cc1)N1CC[C@@]2(O)CCCC[C@H]2C1	30*	26	-1	4	-2	5
COc1ccc(N2CCN(CC(=O)Nc3ccccc3C(=O)NCc3ccccc3)CC2)cc1	-2	-6	nt	6	3	6
COc1cc(OC)nc(Oc2ccc(N)c(C)c2)n1	-4	-6	1	0	-4	2
CC(=O)OC[C@]12CC[C@H]3[C@@](C)(CC[C@H]4C(C)(C)CCC[C@]34C)[C@@H]1C[C@H](C1=CC(=O)O[C@@H]1OC(C)=O)O2	nt	nt	nt	nt	nt	45*
COc1ccc(C2=NOC(C(=O)Nc3ccc4c(c3)OCCO4)C2)cc1OC (stereo not drawn)	7	-4	0	4	0	4
O=C(Cc1ccc(F)cc1)OCC(=O)N1CCN(S(=O)(=O)c2ccc(Cl)cc2)CC1	13	11	2	-5	3	33*
COc1ccc(Cl)cc1NS(=O)(=O)c1ccc(S(=O)(=O)N2CCCC2)cc1	25*	-7	6	2	4	2
O=C(CSc1ccccc1)OCC(=O)N1CCN(C(=O)c2ccco2)CC1	12	21	nt	-1	4	26*
CC(NC(=O)[C@@H](C)NC(=O)[C@@H]1Cc2ccccc2CN1C(=O)OC(C)(C)C)c1ccccc1 (stereo partly drawn)	12	-1	-1	4	-8	1
CCC1(C)Cc2c(sc3nc(SC)[nH]c(=S)c23)CO1 (stereo not drawn)	nt	nt	-1	nt	0	6
CCC(c1nnnn1C1CCCCC1)N1CCN(C(=O)c2ccco2)CC1 (stereo not drawn)	3	-6	-1	1	0	4

Source: PubChem BioAssay
